The full ranking holds about 25,000 sequences; the median of “ln(normalized median fluorescence intensity)” is about 9.3, and the highest 2% start at about 10. The sample holds the highest values, similar sequences and a random draw of the others, so the mix is not that of the screen.
system: PF3D7_0420300 AP2 domain 1 (GST-tagged); experiment: gcPBM binding intensity (ln(normalized median fluorescence intensity)); higher = stronger DNA binding
Summary of the method: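 An Agilent 4 × 180k array carrying primer-extended double-stranded 36-bp intergenic genomic probes and negative controls received GST-tagged P. falciparum DNA-binding domains expressed in E. coli, about 25 μg on average, for 1 h. The binding buffer contained 1× PBS, 1% milk, 0.2 mg/ml BSA, 0.5% salmon testes DNA and 0.03% Triton X-100. Binding intensity is the top Masliner-normalised natural-log median intensity across replicate spots of either probe orientation, read after Alexa488 anti-GST antibody staining and a 488 nm scan.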

| Sequence | gcPBM binding intensity (ln) |
| --- | --- |
| GATATGAATATAGGTTGTACTATATATAAAGTATGT [XGTACX_site1877] | 9.35 |
| TGTATAATAAGGAAGAGTACAAGTAAATACACACAT [XGTACX_site2084] | 9.87 |
| AATATAATATAATGCACACATAAACAAAAAAAAAAT [CACACA_site1304] | 9.89 |
| CACAGACACGGACACACACACACACCCAGACACATA [CACACA_site4357] | 10.2 |
| AAAATACATGGACACACACACACACCGATATATATA [CACACA_site5885] | 10.3 |
| TAAAAGGATACATATACACACATATATATATATATA [CACACA_site2791] | 9.32 |
| AAGAAATATTTATACACACACACAAACATATATATA [CACACA_site1912] | 10.2 |
| TATACTTTATATATTTTGTATATATATTTTTTTTAT [TGCATGCA_negctrl_site530] | 9.34 |
| ATAAAAATAACATATAAACACACATATATATATATA [CACACA_site9267] | 9.35 |
| ATGAATTTATTACATTGTACATTTTTAAAAGGTTAC [XGTACX_site124] | 9.11 |
| AAAAAAAAAAATTACACACATACATATAATAATAAT [CACACA_site2193] | 9.85 |
| AGAAAAAACAAAAGAGAAATGAAAAAAAAAAAAAAA [XGTACX_negctrl_site482] | 8.87 |
| AAAAAGTGATTAAAATGTACAAAATGCATAAAAGAA [XGTACX_site6625] | 9.6 |
| AAAAGAATTACTTTCACACATATATATCTGTAAATA [CACACA_site5798] | 9.15 |
| TTGCTTATTAAATGGGGTACATTATATATATATATA [XGTACX_site2515] | 9.49 |
| AAAAAAAAAATATACACACACACATACCCATAAATA [CACACA_site5981] | 9.99 |
| TTTTCAATTTTTTATGAACACACAAAAAAAAAAAAA [CACACA_site8808] | 8.77 |
| AAGTAATTTGTTGACACACACACACGCATACCTATA [CACACA_site7140] | 10.2 |
| TTCTTAAATGTAAATGTATATGTATTAAAAAGAGAA [TGCATGCA_negctrl_site597] | 9.1 |

| Sequence | gcPBM binding intensity (ln) |
| --- | --- |
| CATACAGATATATATACACACATACAGATAAATACA [CACACA_site4592] | 9.83 |
| AAAAAAAAAAAAGAAACACACACATATATATATATA [CACACA_site8525] | 9.69 |
| TACAATTTATGACACACACACAATAATACCTATATA [CACACA_site6704] | 9.95 |
| TTTTAAGAATAAAATTGTACACATACATGTGTTCGC [XGTACX_site438] | 9.09 |
| GTAGAAAGAAAAATTAGTACTTAAATATTATAAAAA [XGTACX_site8458] | 9.11 |
| AATAAATAAATAAATATATATATATATATATATATA [CACACA_negctrl_site708] | 8.86 |
| AGAAATATCTAATTGTGTACTCAAGAAAAAGTTACG [XGTACX_site372] | 9.29 |
| ATAAAGCACACCGACACACACATATATATATATATA [CACACA_site1047] | 9.8 |
| CACAGATAAATTAACACACACACACCGATATATATA [CACACA_site6049] | 10.2 |
| AAAAAACACCCATACACACACACACCGATATATATA [CACACA_site5808] | 10.2 |
| TATATATACAGACACATACACACAAATAAAAAAACA [CACACA_site3413] | 10.1 |
| AATATAGATACATATACACACACACCCATACATATA [CACACA_site9137] | 10.1 |
| GGTCTTTTCAACACACGTACATAAAAATATTATACA [XGTACX_site5360] | 9.47 |
| TATAATATATATGTAACACACAAAAGTTATATACTT [CACACA_site2868] | 9.37 |
| TAAAAAAAAAAAAATACACACACACCGATATATATA [CACACA_site8498] | 10.2 |
| ATAAATAAATAAAAGCGTACATATATATAAAATATA [XGTACX_site8107] | 9.39 |
| TATATATATAAATACACACACACACCCCAAAGCGTA [CACACA_site4211] | 10.1 |
| AATTAGATACTAACAAGTACATATATATATATATAT [XGTACX_site2252] | 9.59 |
| AGAAAGATGCAAGAAACATGCAAAAAAAAAATTTCT [TGCATGCA_site725] | 9.15 |

| Sequence | gcPBM binding intensity (ln) |
| --- | --- |
| TTTTTATGTAGAATTTTTTTATTTTTTCAAAATGGA [CACACA_negctrl_site166] | 8.69 |
| TACATTTAAAAAAAAACACACATATATATATATATA [CACACA_site2535] | 8.99 |
| TAAGAAATAAATAGTACACACATAGACACACGCACA [CACACA_site6821] | 9.92 |
| TACACAGACGGACACACACACACACTAGAAAAAAAA [CACACA_site4435] | 10 |
| TACACAAAAATAAACACACACACATATATATATATA [CACACA_site1000] | 9.78 |
| TTGCATATTTCTAATTGTACATTATTTTATTTTATA [XGTACX_site8451] | 9.45 |
| ATAATCCACAAGCACACACACACACCCATATATATA [CACACA_site1268] | 10.2 |
| TACACATACAGACATACACACATACACATATACACA [CACACA_site6918] | 9.88 |
| AAAAAAAAAAAAAAAACACACATACACGCACGCACA [CACACA_site7569] | 9.72 |
| AAGGCAAACAAACACACACACATATATACATATATA [CACACA_site2122] | 9.98 |
| AAAAAAAAAAGACACACACACACATACACATACATA [CACACA_site7362] | 10.2 |
| AAAAGAGAAATGGGCACACACACACCCATTATATAT [CACACA_site1530] | 9.88 |
| ATTTATGTTATATATACACACACAAAAGAAAAAAAA [CACACA_site8977] | 9.82 |
| CAATCAAAGAAACACACACACACCTAAACATAAAAG [CACACA_site2756] | 10.2 |
| AATACATACAGACACACACACACATATAAATAAATA [CACACA_site7642] | 10.2 |
| ATAATATATATATAAACACACAAAAAAAATTATATA [CACACA_site1534] | 9.74 |
| TATATAAATATTCGTAGTACAATACAATTATAAGTA [XGTACX_site3068] | 9.15 |
| TATAAGAAAAATAACACACACATAAACATATATACA [CACACA_site2785] | 10.2 |
| ATAAAACAAAGACACACACACATACACAAAAAAAAA [CACACA_site7752] | 10.2 |
